This note sets out measurements from article PMC7862700, “An all-to-all approach to the identification of sequence-specific readers for epigenetic DNA modifications on cytosine”.

Test in all cases: DAPPL (digital affinity profiling via proximity ligation, sequencing); 10 mM Tris-HCl pH 7.5, 50 mM NaCl, 1 mM DTT, 4% glycerol, room temperature, 30 min; GST-TFs on glutathione beads, 16-mer random dsDNA library, 0.1% formaldehyde crosslink after washing; high values mean tight binding
Holding throughout (details): protein: recombinant; tags: N-terminal GST; dsDNA, one strand shown

In one assay the target is T1, FLI1 (Homo sapiens, UniProt Q01543 1-452).
T1 sequence: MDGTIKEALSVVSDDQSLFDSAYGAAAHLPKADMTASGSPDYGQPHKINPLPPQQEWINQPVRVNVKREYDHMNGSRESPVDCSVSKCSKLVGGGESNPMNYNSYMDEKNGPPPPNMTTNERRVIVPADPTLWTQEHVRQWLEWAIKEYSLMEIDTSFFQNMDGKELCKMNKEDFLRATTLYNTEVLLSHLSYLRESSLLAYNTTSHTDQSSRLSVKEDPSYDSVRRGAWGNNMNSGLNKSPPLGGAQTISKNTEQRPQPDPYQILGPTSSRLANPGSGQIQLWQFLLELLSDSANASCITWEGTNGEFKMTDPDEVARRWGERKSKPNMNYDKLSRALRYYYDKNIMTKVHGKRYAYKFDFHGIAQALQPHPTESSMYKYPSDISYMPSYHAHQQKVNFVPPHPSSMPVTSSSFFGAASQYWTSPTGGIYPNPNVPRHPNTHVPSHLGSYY
In a few lines:
(§1)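 Beads coated with glutathione captured GST-fused human transcription factors that had been expressed in yeast, and the factors were then given DNA barcodes and pooled with a tag-only sample. The pools were incubated with 200 nmole of a random double-stranded 16-mer DNA library in Tris/NaCl/DTT/glycerol buffer for 30 min at room temperature, washed, crosslinked with 0.1% formaldehyde and proximity-ligated with BsaI/T4 ligase at 37 °C for 1 h. PCR amplification and Illumina NextSeq500 sequencing came last. Binding signal is each hexamer's read frequency for a factor divided by its frequency for the tag-only sample.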

For another assay, the target named is T2, ELK1 (Homo sapiens, UniProt P19419 1-428).
T2 sequence: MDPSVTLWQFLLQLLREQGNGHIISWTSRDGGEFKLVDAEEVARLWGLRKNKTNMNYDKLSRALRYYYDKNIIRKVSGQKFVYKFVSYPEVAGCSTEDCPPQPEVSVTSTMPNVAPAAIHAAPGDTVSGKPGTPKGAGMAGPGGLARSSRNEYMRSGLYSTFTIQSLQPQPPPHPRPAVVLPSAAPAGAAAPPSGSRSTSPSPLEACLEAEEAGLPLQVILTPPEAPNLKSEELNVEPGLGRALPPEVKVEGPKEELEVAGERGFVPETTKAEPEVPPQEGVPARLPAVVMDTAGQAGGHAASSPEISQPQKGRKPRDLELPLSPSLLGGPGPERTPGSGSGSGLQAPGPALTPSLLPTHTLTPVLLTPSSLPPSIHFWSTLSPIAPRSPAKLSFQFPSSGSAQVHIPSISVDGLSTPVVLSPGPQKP
In a few lines:
as §1

A further assay deals with T3, GABPA (Homo sapiens, UniProt Q06546 1-454).
T3 sequence: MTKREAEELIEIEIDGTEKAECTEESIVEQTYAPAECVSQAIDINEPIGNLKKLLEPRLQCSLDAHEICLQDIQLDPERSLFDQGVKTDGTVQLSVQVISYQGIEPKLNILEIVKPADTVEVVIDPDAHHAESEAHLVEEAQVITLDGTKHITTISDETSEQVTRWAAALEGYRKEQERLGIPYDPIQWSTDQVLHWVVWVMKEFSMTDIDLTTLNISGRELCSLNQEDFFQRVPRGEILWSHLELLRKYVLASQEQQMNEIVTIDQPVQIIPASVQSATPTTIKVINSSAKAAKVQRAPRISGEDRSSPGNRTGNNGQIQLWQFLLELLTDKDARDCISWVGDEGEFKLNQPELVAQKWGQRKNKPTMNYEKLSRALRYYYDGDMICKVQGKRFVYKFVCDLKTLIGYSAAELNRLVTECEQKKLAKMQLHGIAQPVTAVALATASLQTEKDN
In a few lines: as §1

A further assay concerns the target T4, ERG (Homo sapiens, UniProt P11308 1-479).
T4 sequence: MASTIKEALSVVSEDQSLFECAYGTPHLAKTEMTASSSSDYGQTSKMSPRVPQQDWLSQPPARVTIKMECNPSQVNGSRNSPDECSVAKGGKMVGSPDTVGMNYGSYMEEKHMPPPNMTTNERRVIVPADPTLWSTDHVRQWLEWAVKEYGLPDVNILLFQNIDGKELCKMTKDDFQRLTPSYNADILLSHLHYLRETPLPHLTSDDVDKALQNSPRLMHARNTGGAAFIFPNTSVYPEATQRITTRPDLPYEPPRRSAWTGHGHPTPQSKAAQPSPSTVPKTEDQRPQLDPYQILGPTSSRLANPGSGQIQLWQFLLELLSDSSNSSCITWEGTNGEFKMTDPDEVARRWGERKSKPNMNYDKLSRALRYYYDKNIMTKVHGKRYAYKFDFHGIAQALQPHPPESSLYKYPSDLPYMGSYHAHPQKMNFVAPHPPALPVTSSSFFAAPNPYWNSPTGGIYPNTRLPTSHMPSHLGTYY
In a few lines: as §1

A further assay deals with ELF1 (Homo sapiens, UniProt P32519 1-619). In a few lines: as §1
The target in the next assay is T5, EHF (Homo sapiens, UniProt Q9NZC4 1-300).
T5 sequence: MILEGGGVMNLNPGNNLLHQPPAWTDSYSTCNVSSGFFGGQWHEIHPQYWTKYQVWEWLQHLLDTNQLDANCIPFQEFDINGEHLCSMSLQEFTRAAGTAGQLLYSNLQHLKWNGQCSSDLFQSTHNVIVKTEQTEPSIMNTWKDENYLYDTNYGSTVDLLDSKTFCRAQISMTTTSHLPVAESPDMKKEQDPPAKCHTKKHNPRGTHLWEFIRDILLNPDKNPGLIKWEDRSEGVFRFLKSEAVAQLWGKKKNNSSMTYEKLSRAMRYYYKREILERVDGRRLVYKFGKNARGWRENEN
In a few lines: as §1

The target of a further assay is SPI1 (Homo sapiens, UniProt P17947 1-270). In a few lines: as §1
For the next assay, the target named is SPIB (Homo sapiens, UniProt Q01892 1-262). In a few lines:
as §1

Another assay deals with T6, ELK3 (Homo sapiens, UniProt P41970 1-407).
T6 sequence: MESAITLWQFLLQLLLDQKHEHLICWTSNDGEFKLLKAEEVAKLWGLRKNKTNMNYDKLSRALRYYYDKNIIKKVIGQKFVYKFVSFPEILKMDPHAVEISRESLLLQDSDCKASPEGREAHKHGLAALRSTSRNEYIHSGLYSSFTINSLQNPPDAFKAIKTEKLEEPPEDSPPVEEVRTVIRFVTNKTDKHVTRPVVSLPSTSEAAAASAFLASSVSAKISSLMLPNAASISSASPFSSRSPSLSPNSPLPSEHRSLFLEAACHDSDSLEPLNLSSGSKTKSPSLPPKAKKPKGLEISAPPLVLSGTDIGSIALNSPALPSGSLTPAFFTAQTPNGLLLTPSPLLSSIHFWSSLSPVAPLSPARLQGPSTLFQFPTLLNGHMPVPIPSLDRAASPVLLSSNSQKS
In a few lines: as §1

Sequence of ELF1 (P32519 whole entry): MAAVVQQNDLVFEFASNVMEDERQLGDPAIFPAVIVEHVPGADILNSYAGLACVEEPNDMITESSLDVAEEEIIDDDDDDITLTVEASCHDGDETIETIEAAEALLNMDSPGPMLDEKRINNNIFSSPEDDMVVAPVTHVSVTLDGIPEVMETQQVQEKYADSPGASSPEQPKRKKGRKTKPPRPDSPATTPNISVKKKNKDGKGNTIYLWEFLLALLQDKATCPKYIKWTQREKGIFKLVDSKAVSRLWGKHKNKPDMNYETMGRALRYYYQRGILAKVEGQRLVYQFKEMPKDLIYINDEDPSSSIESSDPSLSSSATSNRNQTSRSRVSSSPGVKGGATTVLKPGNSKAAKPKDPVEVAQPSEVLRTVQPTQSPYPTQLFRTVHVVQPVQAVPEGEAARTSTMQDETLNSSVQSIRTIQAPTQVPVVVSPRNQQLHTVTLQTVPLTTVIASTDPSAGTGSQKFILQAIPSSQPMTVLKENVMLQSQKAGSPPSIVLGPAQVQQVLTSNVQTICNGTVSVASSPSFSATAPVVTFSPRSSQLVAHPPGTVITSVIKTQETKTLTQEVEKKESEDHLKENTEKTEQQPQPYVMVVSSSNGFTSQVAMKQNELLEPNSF
Sequence of SPIB (Q01892 whole entry): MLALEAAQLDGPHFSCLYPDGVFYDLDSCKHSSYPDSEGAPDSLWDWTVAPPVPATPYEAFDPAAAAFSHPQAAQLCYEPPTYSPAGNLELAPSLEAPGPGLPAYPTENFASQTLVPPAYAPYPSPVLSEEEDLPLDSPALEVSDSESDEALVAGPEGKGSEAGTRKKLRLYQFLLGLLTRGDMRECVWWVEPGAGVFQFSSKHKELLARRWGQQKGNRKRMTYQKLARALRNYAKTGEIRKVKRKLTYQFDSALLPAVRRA

For GCTTCT, the binding signal with FLI1 is 1.41 fold enrichment (6-mer frequency, TF over GST control); in the assay with ELK1, 1.49 fold enrichment (6-mer frequency, TF over GST control); with GABPA, 1.53 fold enrichment (6-mer frequency, TF over GST control); with ERG, 1.44 fold enrichment (6-mer frequency, TF over GST control); with ELF1, 1.59 fold enrichment (6-mer frequency, TF over GST control); in the assay with EHF, 1.52 fold enrichment (6-mer frequency, TF over GST control). Besides, the binding signal in the assay with SPI1 is 1.43 fold enrichment (6-mer frequency, TF over GST control); in the assay with SPIB it was 1.51 fold enrichment (6-mer frequency, TF over GST control); with ELK3, 1.61 fold enrichment (6-mer frequency, TF over GST control).
Take CTGCTT: the binding signal is 1.69 fold enrichment (6-mer frequency, TF over GST control) with FLI1; 1.57 fold enrichment (6-mer frequency, TF over GST control) with ELK1; 1.59 fold enrichment (6-mer frequency, TF over GST control) with GABPA; 1.6 fold enrichment (6-mer frequency, TF over GST control) with ERG; 1.65 fold enrichment (6-mer frequency, TF over GST control) with ELF1; 1.88 fold enrichment (6-mer frequency, TF over GST control) with EHF. The binding signal in the assay with SPI1 is 1.75 fold enrichment (6-mer frequency, TF over GST control); with SPIB, 1.54 fold enrichment (6-mer frequency, TF over GST control); with ELK3, 1.58 fold enrichment (6-mer frequency, TF over GST control).
With TCTCTA, the binding signal with FLI1 is 1.21 fold enrichment (6-mer frequency, TF over GST control); with ELK1, 1.31 fold enrichment (6-mer frequency, TF over GST control); with GABPA, 1.23 fold enrichment (6-mer frequency, TF over GST control); with ERG it was 1.36 fold enrichment (6-mer frequency, TF over GST control); in the assay with ELF1, 1.36 fold enrichment (6-mer frequency, TF over GST control); with EHF, 1.34 fold enrichment (6-mer frequency, TF over GST control). For the same sequence, the binding signal with SPI1 is 1.26 fold enrichment (6-mer frequency, TF over GST control); in the assay with SPIB it was 1.33 fold enrichment (6-mer frequency, TF over GST control); with ELK3, 1.22 fold enrichment (6-mer frequency, TF over GST control).
As for TCCGCC, the binding signal is 1.57 fold enrichment (6-mer frequency, TF over GST control) with FLI1; 1.61 fold enrichment (6-mer frequency, TF over GST control) with ELK1; 1.53 fold enrichment (6-mer frequency, TF over GST control) with GABPA; 1.69 fold enrichment (6-mer frequency, TF over GST control) in the assay with ERG; 1.7 fold enrichment (6-mer frequency, TF over GST control) with ELF1; 1.73 fold enrichment (6-mer frequency, TF over GST control) with EHF. The binding signal with SPI1 was 1.48 fold enrichment (6-mer frequency, TF over GST control); with SPIB, 1.54 fold enrichment (6-mer frequency, TF over GST control); with ELK3 it was 1.86 fold enrichment (6-mer frequency, TF over GST control).
As for GCTTAC, the binding signal in the assay with FLI1 is 1.19 fold enrichment (6-mer frequency, TF over GST control); with ELK1, 1.12 fold enrichment (6-mer frequency, TF over GST control); with GABPA, 1.05 fold enrichment (6-mer frequency, TF over GST control); with ERG, 1.19 fold enrichment (6-mer frequency, TF over GST control); with ELF1, 1.15 fold enrichment (6-mer frequency, TF over GST control); in the assay with EHF, 1.16 fold enrichment (6-mer frequency, TF over GST control). The binding signal is 1.12 fold enrichment (6-mer frequency, TF over GST control) with SPI1; 1.12 fold enrichment (6-mer frequency, TF over GST control) with SPIB; 1.23 fold enrichment (6-mer frequency, TF over GST control) with ELK3.
Take ATGATG: the binding signal is 1.39 fold enrichment (6-mer frequency, TF over GST control) with FLI1; 1.35 fold enrichment (6-mer frequency, TF over GST control) with ELK1; 1.33 fold enrichment (6-mer frequency, TF over GST control) with GABPA; 1.18 fold enrichment (6-mer frequency, TF over GST control) with ERG; 1.36 fold enrichment (6-mer frequency, TF over GST control) in the assay with ELF1; 1.4 fold enrichment (6-mer frequency, TF over GST control) with EHF. For the same sequence, the binding signal with SPI1 was 1.24 fold enrichment (6-mer frequency, TF over GST control); with SPIB it was 1.35 fold enrichment (6-mer frequency, TF over GST control); with ELK3 it was 1.53 fold enrichment (6-mer frequency, TF over GST control).
Consider AAAGTA, for which the binding signal with FLI1 was 1.14 fold enrichment (6-mer frequency, TF over GST control); in the assay with ELK1 it was 1.1 fold enrichment (6-mer frequency, TF over GST control); with GABPA, 1.17 fold enrichment (6-mer frequency, TF over GST control); with ERG, 1.13 fold enrichment (6-mer frequency, TF over GST control); with ELF1, 1.13 fold enrichment (6-mer frequency, TF over GST control); with EHF, 1.15 fold enrichment (6-mer frequency, TF over GST control). For the same sequence, the binding signal with SPI1 is 1.1 fold enrichment (6-mer frequency, TF over GST control); with SPIB it was 1.18 fold enrichment (6-mer frequency, TF over GST control); with ELK3, 1.24 fold enrichment (6-mer frequency, TF over GST control).
